From PubChem BioAssay (NCATS)
Records with an inconclusive call do not appear. Where a call stands in place of a potency, no number is given. Active and inactive are the calls of the source. Calls follow the shape of the dose curve; as a rule, active = well fitted inhibition curve with a large enough effect; inconclusive = small, poorly fitted or top-dose-only effect; inactive = no such curve, though single readings can be large or run the other way.

Tests used:
[1] = test system: Zika virus NS2B-NS3 protease (unlinked complex); assay: Primary screen GU Rhodamine qHTS for Zika virus inhibitors: Unlinked NS2B-NS3 protease assay (AID 1347159); also: nearly all actives have a fitted effect of over 60% in size
Procedure, shortened: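 In dose–response format, inhibition of unlinked protease (25 nM) was measured with 1.5 microM bis-peptide Rhodamine110 substrate. Aprotinin served as the intraplate control.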

[2] = test system: Zika virus NS2B-NS3 protease (linked construct); assay: Primary screen NINDS Rhodamine qHTS for Zika virus inhibitors (AID 1347160); also: nearly all actives have a fitted effect of over 55% in size
Procedure, shortened: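 Each compound, titrated, sat 15 min with 25 nM linked protease before 1.5 microM Rhodamine110 substrate went in. Fluorescence gain over the next 15 min, in pH 8.0 Tris with Tween 20, gave Hill-fitted curves.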

Row | SMILES | Potency [1] | Potency [2]
1 | Cn1cc(-c2ccc3c(c2)CCN3C(=O)Cc2cccc(C(F)(F)F)c2)c2c(N)ncnc21 | inactive | inactive
2 | C=C1CC[C@@H]2[C@](C)(CO)[C@H](O)CC[C@@]2(C)[C@@H]1CC(O)C1=CCOC1=O (some centres undefined) | inactive | inactive
3 | Cc1nc(C#Cc2ccnc(Cl)c2)c(C)n1-c1ccc(F)cc1 | inactive | inactive
4 | COCCCNC(=O)c1ccc(Cn2c(=O)c3ccccc3n(Cc3ccc(C(C)C)cc3)c2=O)cc1 | inactive | inactive
5 | O=C(OC1CN2CCC1CC2)N1CCc2ccccc2C1c1ccccc1 (centres undefined) | inactive | inactive
6 | Cc1nc(C(=O)N2CCC[C@H]2Cc2nnc(-c3ccccc3)o2)c(-c2ccccc2F)s1 | inactive | inactive
7 | CCN(Cc1cc(Nc2nc(C)cn3c(-c4cn[nH]c4)cnc23)sn1)C(C)(C)CO | inactive | inactive
8 | C=C1CCC2C(C)(C(=O)O)CCCC2(C)C1CCC1=CCOC1=O (centres undefined) | inactive | inactive
9 | CO[C@@H]1[C@H](O)CCC2(CO2)[C@H]1[C@@]1(C)O[C@@H]1CC=C(C)C (some centres undefined) | inactive | inactive
10 | Cn1cc(-c2ccc(S(=O)(=O)n3ccc(/C=C/C(=O)Nc4ccccc4N)c3)cc2)cn1 | inactive | inactive
11 | CC(O)(C(=O)C1CC1(CO)COC1OC(CO)C(O)C(O)C1O)C1C(O)CC2C3CC=C4CC(O)CC(O)C4(C)C3C(O)CC21C (centres undefined) | inactive | inactive
12 | C=C(C(=O)O[C@H]1C/C(C)=C/CC/C(CO)=C/[C@H]2OC(=O)C(=C)[C@H]12)C(O)CO (some centres undefined) | inactive | inactive
13 | Nc1nccc(-c2c(-c3ccc(F)cc3)ncn2C2CCCCC2)n1 | inactive | inactive
14 | Cc1cc(-c2cc(OC(=O)c3ccccc3)ccc2Cl)cc2nnc(Nc3ccc(OCCN4CCCC4)cc3)nc12 | inactive | inactive
15 | CC(C)c1cc(-c2ccc(F)c3ccccc23)nc(N)n1 | inactive | inactive
16 | CC(C)S(=O)(=O)c1ccc2nccc(Nc3ccc4scnc4c3)c2c1 | inactive | inactive
17 | CCOc1ccc(-n2c([C@@H](C)N(Cc3cccnc3)C(=O)Cc3ccc(OC(F)(F)F)cc3)nc3ncccc3c2=O)cc1 | inactive | inactive
18 | O=c1ccc2ccc(OCCCCN3CCN(c4cccc5sccc45)CC3)cc2[nH]1 | inactive | inactive
19 | CCN1CCC[C@@H]1CNC(=O)c1ccc2c(c1)NC(=O)c1cccc(C)c1S2 | inactive | inactive
20 | CCc1c[nH]c2ncnc(N3CC[C@](N)(CNC(=O)c4ccc(F)cc4F)C3)c12 | inactive | inactive
21 | Cc1nc(Nc2ccc(F)cc2)nc(N2CCc3ccccc3C2C)c1C (centres undefined) | inactive | inactive
22 | C[C@@H]1O[C@@H](O[C@H]2[C@@H]3C=CO[C@@H](O[C@@H]4O[C@H](CO)[C@@H](O)[C@H](O)[C@H]4O)[C@@H]3[C@@]3(CO)O[C@@H]23)[C@H](O)[C@H](OC(=O)/C=C/c2ccccc2)[C@H]1O | inactive | inactive
23 | CC(=O)O[C@@H]1C[C@@]23C[C@@]24CC[C@H](O[C@@H]2OC[C@H](O)[C@H](O)[C@H]2O)C(C)(C)[C@@H]4CC[C@H]3[C@]2(C)[C@@H](O)C34O[C@H](C[C@@H](C)[C@@H]3[C@@]12C)[C@@H](C(C)(C)O)O4 | inactive | inactive
24 | CCCN(CCc1ccsc1)C1CCc2c(O)cccc2C1 (centres undefined) | inactive | inactive

Row | SMILES | Potency [1] | Potency [2]
25 | N[C@@H]1c2cccnc2[C@H](OC(=O)N2CCC(n3c(=O)[nH]c4ncccc43)CC2)CC[C@H]1c1cccc(F)c1F | inactive | inactive
26 | COC(=O)c1ccc2c(c1)nc(NC(=O)c1ccccc1)n2CCCc1ccccc1 | inactive | inactive
27 | Nc1nc(Cl)nc2c1ncn2C1OC(CO)C(O)C1F (centres undefined) | inactive | inactive
28 | CC[C@@H](C)Nc1cc(C(=O)NC2CC3CC[C@@H](C2)N3c2ccc(C(=O)C3CC3)cn2)c(C)cc1C(N)=O (some centres undefined) | inactive | inactive
29 | Cc1ccnn1-c1ccc(C(=O)N2CCN(S(=O)(=O)c3ccc(Cl)c(C(F)(F)F)c3)CC2)cc1 | inactive | inactive
30 | CCOC(=O)N1c2ccc(C(F)(F)F)cc2C(N(Cc2cc(C(F)(F)F)cc(C(F)(F)F)c2)C(=O)OC)CC1CC (centres undefined) | inactive | inactive
31 | CN(C)C(=O)Nc1cccc(-c2ccc(N(C)C)cc2)c1 | inactive | inactive
32 | CN(C)C(CCOc1cccc2ccccc12)c1ccccc1 (centres undefined) | inactive | inactive
33 | C=C1C(=O)OC2/C=C(\C)CC/C=C(\C)CC(OC(C)=O)C12 (centres undefined) | inactive | inactive
34 | COc1c(F)cccc1C(=O)N1C[C@@H](C)CC[C@H]1CNc1ccc(Br)cn1 | inactive | inactive
35 | CCC(=O)N1CCOc2c(cc(-c3ccc(OC)c(OC)c3)cc2OC[C@H]2CCCN(C)C2)C1 | inactive | inactive
36 | CN1CCN(c2ccc(-c3cccc(CN4CCOCC4)c3)cc2NC(=O)c2c[nH]c(=O)cc2C(F)(F)F)CC1 | inactive | inactive
37 | C=CS(=O)(=O)NC1CCN(C(=O)CNc2cc(I)c(Cl)cc2OC)CC1 | inactive | inactive
38 | CCC1C(=O)N(C)c2cnc(Nc3ccc(C(=O)NC4CCN(C)CC4)cc3OC)nc2N1C1CCCC1 (centres undefined) | inactive | inactive
39 | COc1ccc(C2Oc3c(OC)cc(CCCO)cc3C2COC2OC(CO)C(O)C(O)C2O)cc1OC (centres undefined) | inactive | inactive
40 | CC(C)c1ccc(NC(=O)Cn2cnc3c2c(=O)n(C)c(=O)n3C)cc1 | inactive | inactive
41 | Cn1ncc(Cl)c1-c1cc(C(=O)NC(CN)Cc2ccc(F)c(F)c2)oc1Cl (centres undefined) | inactive | inactive
42 | CCCCCCCCn1cc(CN(CC)CC)c2cc(-c3cnc(N)nc3)ccc21 | inactive | inactive
43 | COc1cc(C(=O)NCC2(N(C)C)CCCC2)cc(OC)c1OCc1ccccc1 | inactive | inactive
44 | C=CCc1ccc(OC(C)Cc2ccc(OC)c(OC)c2)c(OC)c1 (centres undefined) | inactive | inactive
45 | C[C@@H](N[C@H]1CCCC[C@@H]1NC(=O)c1ccc(Cl)cc1)c1cccc2ccccc12 | inactive | inactive
46 | CCc1cc(C(N)=O)ccc1-n1nc(C(C)C)c2c(-n3cnc(-c4cnn(C)c4)c3)ccnc21 | inactive | inactive
47 | CCCc1cc(C)[nH]c(=O)c1CNC(=O)c1cc(-c2ccnc(N3CCN(C)CC3)c2)cc2c1cnn2C(C)C | inactive | inactive
48 | Cc1cccc(-c2[nH]ncc2-c2ccnc3ccccc23)n1 | inactive | inactive

Row | SMILES | Potency [1] | Potency [2]
49 | COc1ccc(CCCN2CCC(COC(c3ccccc3)c3ccccc3)CC2)cc1 | inactive | inactive
50 | CC(C)NCCCn1c(Sc2cc3c(cc2I)OCO3)nc2c(N)ncnc21 | inactive | inactive
51 | COc1c(C)cnc(Cn2cc(C#CCC(C)(C)O)c3c(Cl)nc(N)nc32)c1C | inactive | inactive
52 | N#Cc1ccc2ncnc(NCCc3ccccc3)c2c1 | inactive | inactive
53 | NC(=O)c1cccc2[nH]c(-c3ccc(C4CCCN4)cc3F)nc12 (centres undefined) | inactive | inactive
54 | O=C(NCCN1CCC(n2c(=O)[nH]c3ccccc32)CC1)c1cc2cc(F)ccc2[nH]1 | inactive | inactive
55 | Clc1ncoc1-c1c[nH]c2ccccc12 | inactive | inactive
56 | c1ccc(-c2cnn3cc(-c4ccc(OCCN5CCOCC5)cc4)cnc23)cc1 | inactive | inactive
57 | Cc1nc(NC(=O)N2CCCC2C(N)=O)sc1-c1ccnc(C(C)(C)C(F)(F)F)c1 (centres undefined) | inactive | inactive
58 | C[C@H]1CC[C@@]2(OC1)O[C@H]1CC3[C@@H]4CC[C@@H]5C[C@@H](O[C@@H]6O[C@H](CO)[C@@H](O[C@@H]7O[C@@H](C)[C@H](O)[C@@H](O)[C@H]7O)[C@H](O)[C@H]6O[C@@H]6O[C@H](CO)[C@@H](O)[C@H](O)[C@H]6O)CC[C@]5(C)C4CC[C@]3(C)[C@H]1[C@@H]2C (some centres undefined) | inactive | inactive
59 | Cc1ccc(NC(=O)c2ccc(CN3CCNCC3)cc2)cc1Nc1nccc(-c2cccnc2)n1 | inactive | inactive
60 | CC(C)(N)c1ncc(-c2ccc(OC(F)(F)F)cc2)[nH]1 | inactive | inactive
61 | O=C(NO)c1cnc(N2CCN(S(=O)(=O)c3ccc4ccccc4c3)CC2)nc1 | inactive | inactive
62 | C=C1C(=O)OC2/C=C(\COC(C)=O)CC/C=C(\C=O)CC(OC(=O)C(C)CC)C12 (centres undefined) | inactive | inactive
63 | C[C@@H]1C[C@H](C)CN(CCC(=O)Nc2ccc(Br)cc2)C1 | inactive | inactive
64 | O=S(=O)(NCc1cccc2ccccc12)c1cc(Cl)c(Oc2cccc(N3CCNCC3)c2)s1 | inactive | inactive
65 | C=C(C(=O)OC)[C@@H]1CC=C2C=CC(=O)[C@H](C)[C@@]2(C)C1 | inactive | inactive
66 | O=C(Nc1cnc(Cl)nc1)c1ccc(F)c(F)c1 | inactive | inactive
67 | CC1(C)CC[C@]23CO[C@@]4(CCC5[C@@]6(C)CC[C@H](O[C@@H]7OC[C@H](O[C@@H]8O[C@H](CO)[C@@H](O)[C@H](O)[C@H]8O[C@@H]8OC[C@@H](O)[C@H](O)[C@H]8O)[C@H](O)[C@H]7O[C@@H]7O[C@H](CO)[C@@H](O)[C@H](O)[C@H]7O)[C@@](C)(CO)C6CC[C@@]5(C)[C@]4(C)C[C@H]2O)[C@@H]3C1 (some centres undefined) | inactive | inactive
68 | CC(C)(C)Oc1ccc(OCC2Cc3ccccc3CN2C(=O)c2cccc3ccccc23)cc1 (centres undefined) | inactive | inactive
69 | CC(C)CCCCC(=O)N[C@@H](CO)C(=O)N[C@@H](CC(C)C)C(=O)[C@@]1(CO)CO1 | inactive | inactive
70 | COc1ccc(C[C@H]2COC(=O)[C@@H]2Cc2ccc(O[C@@H]3O[C@H](CO)[C@@H](O)[C@H](O)[C@H]3O)c(OC)c2)cc1OC | inactive | inactive
71 | CCCC(Nc1nc(-c2ccc(NC(=O)NCC)c(OC)c2)ncc1C)c1cccnc1 (centres undefined) | inactive | inactive
72 | COc1cc(NC(=O)c2cccc(-n3cc(NC(=O)Nc4cccc(C)c4)cn3)c2)cc(OC)c1OC | inactive | inactive
